SW480 rereplic: DNA re-replication induction in SW480 cells; AID 624297; Potency, µM (series often up to 46.1 µM), for inactives: at the top dose re-replication activation, actives largely listed as activators; 340,000 tested, 1.8% active; SW480 DNA re-replication, Hoechst DNA content imaging, 48 h; note: % of control where 0% means no effect; nearly all actives have a fitted effect of over 55% in size
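Image-based read-out: total Hoechst fluorescence of nuclei (405 nm excitation, 500-530 nm emission), with hits raising the fraction of high-intensity nuclei. SW480 colon cells incubated 48 hr with compounds at 37 C.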
MCF10A rereplic: inducers of DNA re-replication in MCF 10A breast cells; MCF 10A DNA re-replication, Hoechst nuclear intensity, 48 h; Potency, µM (top dose mostly 46.1 µM), for the others: at the highest dose activity, positive = re-replication, most hits filed as activators; 350,000 tested, 2.9% active; note: % of control where 0% means no effect; nearly all actives have a fitted effect of over 50% in size
KB-V1 MDR tox: kills drug-selected multidrug resistant KB-V1 cells. Potency, µM (doses to about 46.1 µM), usual class: cytotoxic. 400,000 tested, 3.4% active. KB-V1 MDR cells viability, CellTiter-Glo, 72 h; note: % is set by controls: 0 for no effect and ±100 for the full control effect; nearly all actives have a fitted effect of over 60% in size
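qHTS viability screen in drug-selected KB-V1 MDR cells: 72 h compound treatment at 37 degrees C, ATP luminescence end point.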
HT1080 IDH1KD tx: toxicity to HT-1080 IDH1 knockdown cells (counter line) | HT-1080 IDH1 knockdown viability, ATP luminescence, 48 h | Potency, µM (doses to about 46.1 µM), inactives show at the top dose activity, negative = toxicity, usual class: cytotoxic | 360,000 tested, 2% active | AID 686971;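 note: 0% = DMSO wells and -100% = cell-free medium wells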
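CellTiter-Glo luminescence after 48 h compound exposure at 37 degrees C of IDH1-knockdown HT-1080 cells in 5% FBS RPMI. %Activity scaled between DMSO wells and cell-free media wells, with curves fitted and assigned curve classes.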
KB-3-1 cytotox: KB-3-1 parental cell cytotoxicity | KB-3-1 viability, CellTiter-Glo ATP luminescence, 72 h | Potency, µM (titrated, usually from 46.1 µM), most hits filed as cytotoxic | 400,000 tested, 1.4% active | AID 1347075; note: % is set by controls: 0 for no effect and ±100 for the full control effect; nearly all actives have a fitted effect of over 60% in size
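Multi-concentration cytotoxicity screen in KB-3-1 cells grown in DMEM lacking phenol red with 10% FBS. After 72 h at 37 °C with compound, ATP-dependent luminescence was recorded.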
HT1080NT lethal: kills 2HG-producing HT-1080-NT fibrosarcoma cells | HT-1080-NT fibrosarcoma viability, CellTiter-Glo ATP luminescence, 48 h | Potency, µM (doses to about 46.1 µM), inactives show top-dose activity, negative = less viability, actives largely listed as cytotoxic | 360,000 tested, 1.6% active;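 note: NT is the 2HG producing partner of a matched IDH1 knockdown line; 0% = DMSO-treated cells and -100% = media-only wells without cells; nearly all actives have a fitted effect of over 55% in size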
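HT-1080-NT fibrosarcoma cells (2HG-overproducing), 750 cells/well in RPMI with 5% FBS, dosed after 2 h and incubated 48 h at 37C. CellTiter-Glo luminescence normalized to DMSO and no-cell wells; concentration-response curves fitted and classed.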
* marks the source's active call; other numbers are inactive results. An excerpt weighted towards active compounds, which were near 8% of everything screened. Calls come from the whole dose curve; as a rule, active = well fitted curve in the direction sought with a large enough effect; inconclusive = small, poorly fitted or top-dose-only effect, or another doubt; inactive = no such curve, though single readings can be large; an effect the other way counts as inactive or inconclusive. Potency is the fitted concentration of half-maximal effect.

`CCOC(=O)c1[nH]c(C)c(C(=O)NCCc2ccccc2)c1C` gave KB-V1 MDR tox inactive and KB-3-1 cytotox inactive.
O=C1OCC2=C1C(c1ccc(F)cc1)c1cc3c(cc1N2)OCO3 (centres undefined) was read as SW480 rereplic 0.164µM*, MCF10A rereplic inconclusive, KB-V1 MDR tox 0.146µM*, HT1080 IDH1KD tx 0.116µM*, KB-3-1 cytotox 0.0366µM* and HT1080NT lethal 0.184µM*.
CCCCOC(=O)Cn1nnc2sc(-c3ccccc3)cc2c1=O was read as KB-V1 MDR tox inactive and KB-3-1 cytotox inactive.
Screening Cc1nn2c(N3CCOCC3)cc(C(C)C)nc2c1-c1ccccc1 returned SW480 rereplic -6.2%, MCF10A rereplic -1.2%, KB-V1 MDR tox inactive, HT1080 IDH1KD tx 10.9%, KB-3-1 cytotox inactive and HT1080NT lethal 5.5%.
Cc1ccc(/C=N/NC(=O)CCCOc2ccc(Cl)cc2Cl)cc1[N+](=O)[O-] was read as SW480 rereplic -2.5%, MCF10A rereplic inconclusive, KB-V1 MDR tox inactive, HT1080 IDH1KD tx inconclusive, KB-3-1 cytotox inconclusive and HT1080NT lethal inconclusive.
For COc1ccc(N2CCN(C(=O)CCS(=O)(=O)c3ccc4c(c3)CCN4C(=O)C3CC3)CC2)cc1 the results were SW480 rereplic 5.8µM*, MCF10A rereplic inconclusive, KB-V1 MDR tox inactive, HT1080 IDH1KD tx -4.9%, KB-3-1 cytotox inactive and HT1080NT lethal 2.8%.
For CCCCOCCCNc1ncnc2c1[nH]c1ccccc12 the results were SW480 rereplic inconclusive, MCF10A rereplic inconclusive, KB-V1 MDR tox 1.64µM*, HT1080 IDH1KD tx 17.8µM*, KB-3-1 cytotox 2.59µM* and HT1080NT lethal 12.6µM*.
For N#Cc1ccc2c(c1)N(CCCN1CCC(O)CC1)c1ccccc1S2 the results were SW480 rereplic 6.9% and MCF10A rereplic 1.0%.
For c1ccc2cc(CSCc3nc4ccccc4[nH]3)ccc2c1 the results were SW480 rereplic -38.2%, MCF10A rereplic 20.6µM*, KB-V1 MDR tox inconclusive, HT1080 IDH1KD tx -21.4%, KB-3-1 cytotox inactive and HT1080NT lethal -13.3%.
Cc1ccc(CN2C(=O)[C@H]3Cc4c([nH]c5ccccc45)C(C)(C)N3C2=O)cc1 was read as SW480 rereplic inconclusive, MCF10A rereplic 20.6µM*, KB-V1 MDR tox inactive and KB-3-1 cytotox inconclusive.
COC(=O)c1ccc2nc(NC(=O)C(C)C)sc2c1 was read as SW480 rereplic 0.7%, MCF10A rereplic -10.8%, KB-V1 MDR tox inactive, HT1080 IDH1KD tx inconclusive, KB-3-1 cytotox inactive and HT1080NT lethal -14.3%.
COc1ccc(-c2cc(-c3ccccc3)c(C#N)c(S(C)(=O)=O)n2)cc1 was read as SW480 rereplic inconclusive, MCF10A rereplic inconclusive, KB-V1 MDR tox inactive, HT1080 IDH1KD tx 6.1%, KB-3-1 cytotox inconclusive and HT1080NT lethal 5.1%.
`COc1ccc(N2CCN(C(=O)CSc3nnnn3-c3ccc4c(c3)OCCO4)CC2)cc1` gave SW480 rereplic -1.1%, MCF10A rereplic 16.4µM*, KB-V1 MDR tox 20.6µM*, HT1080 IDH1KD tx -24.8%, KB-3-1 cytotox inactive and HT1080NT lethal 0.0%.
CC1=Nc2ccccc2/C1=C(/C)c1c(C)[nH]c2ccccc12 was read as KB-V1 MDR tox inactive and KB-3-1 cytotox inconclusive.
`Cc1ccc(S(=O)(=O)NCc2ccccc2)cc1C(=O)N1CCN(c2ccccc2)CC1` gave SW480 rereplic inconclusive, MCF10A rereplic inconclusive, KB-V1 MDR tox inconclusive, HT1080 IDH1KD tx 0.9%, KB-3-1 cytotox 14.6µM* and HT1080NT lethal -2.7%.
`O=C(NC(=S)Nc1ccc(F)c([N+](=O)[O-])c1)c1ccccc1F` gave SW480 rereplic inconclusive, MCF10A rereplic inconclusive, KB-V1 MDR tox inactive, HT1080 IDH1KD tx -16.6%, KB-3-1 cytotox inactive and HT1080NT lethal -8.3%.
Screening O=C(NCCN1CCOCC1)c1ccc(Cl)c(Cl)c1 returned SW480 rereplic 0.7%, MCF10A rereplic -0.2%, KB-V1 MDR tox inactive, HT1080 IDH1KD tx 28.0%, KB-3-1 cytotox inactive and HT1080NT lethal 16.6%.
Cc1ccc2nc(N(CCCN(C)C)C(=O)CS(=O)(=O)c3ccccc3)sc2c1 was read as SW480 rereplic -5.6%, MCF10A rereplic 2.2%, KB-V1 MDR tox inactive, HT1080 IDH1KD tx -4.7%, KB-3-1 cytotox inactive and HT1080NT lethal -8.3%.
`O=C1OCC2=C1C(c1ccc(F)cc1)c1cc3c(cc1N2)OCCO3` (centres undefined) gave SW480 rereplic 0.103µM*, MCF10A rereplic inconclusive, KB-V1 MDR tox 0.0326µM*, HT1080 IDH1KD tx 0.184µM*, KB-3-1 cytotox 0.164µM* and HT1080NT lethal 0.184µM*.
CCc1nn2c(=O)c(S(=O)(=O)Nc3ccc(OC)c(Cl)c3)c(C)nc2s1 was read as KB-V1 MDR tox inactive and KB-3-1 cytotox inactive.
Screening O=C(c1c[nH]c(C(=O)N2CCN(c3ccccc3F)CC2)c1)c1cccc(Cl)c1Cl returned SW480 rereplic inconclusive, MCF10A rereplic 3.66µM*, KB-V1 MDR tox 20.6µM*, HT1080 IDH1KD tx inconclusive, KB-3-1 cytotox inconclusive and HT1080NT lethal 9.2µM*.
Screening Cc1cc(C)c2c(CC(=O)Nc3ccc(S(=O)(=O)Nc4ncccn4)cc3)coc2c1 returned KB-V1 MDR tox inactive and KB-3-1 cytotox inactive.
`Cc1sc2ncn(CC(=O)NCC(=O)N(C)C3CCCCC3)c(=O)c2c1C` gave SW480 rereplic -8.5%, MCF10A rereplic 0.9%, KB-V1 MDR tox 23.1µM*, HT1080 IDH1KD tx -4.0%, KB-3-1 cytotox inactive and HT1080NT lethal -1.8%.
Screening CN1CCN(C(=O)C2=C[C@H](c3csc4ccccc34)C[C@H](OCc3ccc(CO)cc3)O2)CC1 returned SW480 rereplic -5.8%, MCF10A rereplic 3.4%, KB-V1 MDR tox inactive, HT1080 IDH1KD tx -11.2%, KB-3-1 cytotox inactive and HT1080NT lethal -12.0%.
For COc1ccc(S(=O)(=O)Oc2ccc3cccc(N)c3c2)cc1 the results were SW480 rereplic inconclusive, MCF10A rereplic inconclusive, KB-V1 MDR tox inconclusive, HT1080 IDH1KD tx -26.9%, KB-3-1 cytotox inconclusive and HT1080NT lethal -23.1%.
c1ccc2c(c1)Cc1cc(CN3CCOCC3)ccc1-2 was read as SW480 rereplic -1.2%, MCF10A rereplic 20.9%, KB-V1 MDR tox 20.6µM*, HT1080 IDH1KD tx -5.5%, KB-3-1 cytotox inactive and HT1080NT lethal 19.5%.
For Cn1c(Cc2cccs2)nnc1SCC(=O)N1CCCc2ccccc21 the results were SW480 rereplic 1.1%, MCF10A rereplic -6.9%, KB-V1 MDR tox inactive, HT1080 IDH1KD tx 7.2%, KB-3-1 cytotox inactive and HT1080NT lethal 12.8%.
